According to article PMC3218832:

Columns and labels:
Test in all cases: protein binding microarray; high values mean tight binding
Conditions in all cases: dsDNA, one strand shown
RELARELA (p65 homodimer) = RELARELA (p65 homodimer) (Homo sapiens, UniProt Q04206 1-307)
p50p50 homodimer = p50p50 homodimer (Homo sapiens, UniProt P19838 7-356)
p52p52 homodimer = molecular target: T1, p52p52 homodimer (Homo sapiens, UniProt Q00653 4-332)
T1 sequence: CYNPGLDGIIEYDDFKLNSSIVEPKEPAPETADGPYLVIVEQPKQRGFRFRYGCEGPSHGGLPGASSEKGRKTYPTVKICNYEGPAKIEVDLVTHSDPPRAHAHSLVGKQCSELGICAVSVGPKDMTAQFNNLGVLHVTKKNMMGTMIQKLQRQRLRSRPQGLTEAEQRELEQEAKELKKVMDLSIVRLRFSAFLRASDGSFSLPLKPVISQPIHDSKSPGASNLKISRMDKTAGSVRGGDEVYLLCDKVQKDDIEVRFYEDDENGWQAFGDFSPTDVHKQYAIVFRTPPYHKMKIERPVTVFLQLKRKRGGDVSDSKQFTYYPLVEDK

[1] = molecular target: RELA (p65) subunit of heterodimer;p50 subunit (Homo sapiens;Homo sapiens, UniProt Q04206;P19838 1-307;7-356)
RELA (p65) subunit of heterodimer;p50 subunit, sequence (Q04206 1-307, chain 1 of 2): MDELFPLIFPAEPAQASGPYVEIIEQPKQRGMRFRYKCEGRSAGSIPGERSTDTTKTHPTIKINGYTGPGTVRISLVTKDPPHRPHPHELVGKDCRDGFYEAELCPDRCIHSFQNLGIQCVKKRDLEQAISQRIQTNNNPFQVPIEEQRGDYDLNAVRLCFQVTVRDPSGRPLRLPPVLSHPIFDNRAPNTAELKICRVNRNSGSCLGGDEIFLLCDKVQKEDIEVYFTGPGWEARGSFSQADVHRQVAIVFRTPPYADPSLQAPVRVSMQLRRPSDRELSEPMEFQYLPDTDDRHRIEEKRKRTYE
RELA (p65) subunit of heterodimer;p50 subunit, sequence (P19838 7-356, chain 2 of 2): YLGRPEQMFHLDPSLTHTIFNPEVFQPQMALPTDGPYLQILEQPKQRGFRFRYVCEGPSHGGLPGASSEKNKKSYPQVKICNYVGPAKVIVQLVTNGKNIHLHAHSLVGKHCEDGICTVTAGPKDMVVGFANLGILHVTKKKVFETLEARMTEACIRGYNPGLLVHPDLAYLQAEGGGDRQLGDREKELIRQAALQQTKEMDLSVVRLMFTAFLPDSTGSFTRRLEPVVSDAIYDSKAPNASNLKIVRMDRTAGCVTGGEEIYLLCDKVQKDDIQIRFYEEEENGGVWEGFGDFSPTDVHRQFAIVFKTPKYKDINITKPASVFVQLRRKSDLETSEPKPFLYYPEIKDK

[2] = molecular target: RELA (p65) subunit of heterodimer;p52 subunit (Homo sapiens;Homo sapiens, UniProt Q04206;Q00653 1-307;4-332)
RELB subunit;p50 subunit = RELB subunit;p50 subunit (Homo sapiens;Homo sapiens, UniProt Q01201;P19838 120-401;7-356)
RELB subunit;p52 subunit = molecular target: T2, RELB subunit;p52 subunit (Homo sapiens;Homo sapiens, UniProt Q01201;Q00653 120-401;4-332)
T2 sequence 1: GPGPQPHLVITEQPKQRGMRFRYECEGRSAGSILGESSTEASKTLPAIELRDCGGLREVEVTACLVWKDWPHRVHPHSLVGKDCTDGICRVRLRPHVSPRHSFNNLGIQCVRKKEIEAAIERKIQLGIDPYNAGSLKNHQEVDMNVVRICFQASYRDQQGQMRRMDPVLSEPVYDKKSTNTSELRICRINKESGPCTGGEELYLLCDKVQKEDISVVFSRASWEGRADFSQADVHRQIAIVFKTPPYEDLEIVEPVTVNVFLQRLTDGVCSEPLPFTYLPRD
T2 sequence 2: T1 sequence

[3] = molecular target: C-Rel subunit;p50 subunit (Homo sapiens;Homo sapiens, UniProt Q04864;P19838 1-285;7-356)
[4] = molecular target: T3, C-Rel subunit;p52 subunit (Homo sapiens;Homo sapiens, UniProt Q04864;Q00653 1-285;4-332)
T3 sequence 1: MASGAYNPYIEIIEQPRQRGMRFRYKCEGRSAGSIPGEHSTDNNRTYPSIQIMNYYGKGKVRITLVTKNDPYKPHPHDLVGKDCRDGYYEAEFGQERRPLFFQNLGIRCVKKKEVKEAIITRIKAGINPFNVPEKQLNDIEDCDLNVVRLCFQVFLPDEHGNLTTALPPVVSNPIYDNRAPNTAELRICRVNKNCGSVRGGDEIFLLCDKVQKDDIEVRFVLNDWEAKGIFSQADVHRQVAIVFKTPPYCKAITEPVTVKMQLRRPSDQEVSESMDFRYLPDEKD
T3 sequence 2: T1 sequence

p50p50 homodimer, sequence (P19838 7-356): as the sequence (P19838 7-356, chain 2 of 2) above
RELARELA (p65 homodimer), sequence (Q04206 1-307): as the sequence (Q04206 1-307, chain 1 of 2) above

Row | Sequence | binding signal (RELARELA (p65 homodimer)) [z-score] | binding signal (p50p50 homodimer) [z-score] | binding signal (p52p52 homodimer) [z-score] | binding signal [1] [z-score] | binding signal [2] [z-score] | binding signal (RELB subunit;p50 subunit) [z-score] | binding signal (RELB subunit;p52 subunit) [z-score] | binding signal [3] [z-score] | binding signal [4] [z-score]
1 | CGAAGCATCCT | -1.05 | -3.51 | -0.775 | -1.25 | -1.09 | -1.1 | -1.02 | -1.65 | -1
2 | CGAGTGACCCT | -1.21 | -1.33 | -0.545 | -0.827 | -0.906 | -0.855 | -0.722 | -1.34 | -0.744
3 | GAGTAAGCCCC | -0.458 | 0.604 | 0.178 | 0.392 | 0.155 | 0.171 | 0.116 | 0.263 | 0.236
4 | AAAAACATCCT | -0.23 | -0.94 | -0.575 | -0.766 | -0.82 | -0.865 | -0.741 | -1.09 | -0.784
5 | CGAAGATCCCC | -0.0141 | 0.983 | 1.06 | 1.41 | 1.15 | 1.5 | 1.11 | 1.04 | 1.05
6 | AAGTGGCCCCC | -0.634 | 0.242 | -0.0278 | -0.101 | 0.0039 | 0.173 | 0.29 | 0.101 | 0.0509
7 | CAGGTCGCCCC | -0.367 | -0.385 | -0.232 | -0.268 | -0.328 | -0.18 | -0.126 | 0.016 | -0.13
8 | CGATGGATCCT | -0.596 | -1.5 | -0.616 | -1.04 | -1 | -1.33 | -1.12 | -1.59 | -1.01
9 | GAGGGCCTCCT | -0.673 | -1.05 | -0.564 | -0.901 | -0.776 | -0.873 | -0.69 | -1.21 | -0.843
10 | GAGAGCCCCCC | -1.07 | 1.13 | 0.398 | 0.853 | 0.722 | 0.759 | 0.733 | 0.773 | 0.389
11 | CGAGGGTTCCC | -0.124 | -0.573 | -0.304 | -0.206 | -0.377 | -0.397 | -0.335 | -0.0483 | -0.0728
12 | GGGTGAATCCT | 0.03 | 0.0518 | 0.368 | -0.186 | 0.102 | -0.241 | -0.135 | -0.176 | -0.138
13 | CGGGATGCCCC | 1.39 | 0.572 | 2.24 | 1.51 | 1.6 | 1.24 | 1.28 | 0.949 | 1.61
14 | CAATACTTCCT | -0.118 | -1.09 | -0.562 | -0.687 | -0.787 | -1.04 | -0.781 | -0.77 | -0.829
15 | CGATGGGCCCT | -0.936 | -1.43 | -0.601 | -0.968 | -0.798 | -0.95 | -0.85 | -1.73 | -0.583
16 | CAATGGTTCCT | 0.0242 | -1.26 | -0.536 | -0.894 | -0.883 | -0.727 | -0.56 | -0.994 | -0.857
17 | CGATGACCCCT | -0.679 | -0.0343 | -0.125 | -0.386 | -0.154 | -0.223 | -0.0567 | -0.665 | -0.266
18 | CGAGATTTCCC | 1.93 | 0.975 | 0.882 | 1.43 | 1.06 | 0.804 | 0.926 | 1.31 | 0.887
19 | AAAAACCTCCC | 0.0581 | 0.2 | -0.135 | 0.166 | -0.13 | 0.0831 | 0.117 | 0.28 | 0.0846
20 | CGAGGCACCCT | -1.09 | -1.16 | -0.572 | -1.04 | -0.854 | -0.726 | -0.72 | -0.919 | -1.01
21 | GAGGTGACCCC | -0.476 | -0.386 | -0.328 | -0.534 | -0.428 | -0.385 | -0.19 | -0.788 | -0.26
22 | GGAAATTTCCT | 3.45 | 0.318 | 0.15 | 1.83 | 1.22 | 0.0518 | 0.485 | 0.9 | 1.42
23 | AGATGGCTCCC | -0.478 | -1.77 | -0.619 | -0.849 | -0.797 | -0.91 | -0.841 | -1.25 | -0.874
24 | CAAGAGTCCCC | 0.465 | 1.31 | 1.01 | 1.4 | 1.06 | 1.44 | 1.28 | 0.916 | 0.77
25 | GGATGTCCCCC | 0.799 | 1.11 | 1.17 | 1.69 | 1.37 | 1.27 | 1.47 | 1.1 | 1.45
26 | GAGTGTGCCCT | -0.0374 | -1.69 | -0.704 | -0.552 | -0.825 | -0.946 | -0.867 | -0.869 | -0.582
27 | CGATATTTCCT | 0.574 | -0.558 | -0.405 | -0.302 | -0.495 | -0.725 | -0.422 | -0.166 | -0.154
28 | CAAGTAATCCC | -0.158 | -0.156 | -0.0587 | -0.365 | -0.426 | -0.117 | -0.123 | 0.0809 | -0.302
29 | AGGAGAACCCT | -0.567 | -0.719 | -0.426 | -0.838 | -0.729 | -0.652 | -0.634 | -0.871 | -0.624
30 | CGGATAATCCT | 0.536 | -1.31 | -0.659 | -1.04 | -0.831 | -1.02 | -1.08 | -0.945 | -0.765
